PfHsp90 set2: growth inhibition of yeast expressing Plasmodium Hsp90; S. cerevisiae expressing PfHsp90, BacTiter-Glo ATP, 48 h; yeast lacking PDR1 and PDR3 efflux regulators; inhibition, % at 9.4 µM; 0.32% of 310,000 active;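 active = every replicate shows inhibition above about 80%, whatever the replicate mean, limit read from the data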;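 note: 0% = DMSO neutral controls and 100% = 20 µM radicicol positive controls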
SKKanGAS inh: blocks kanamycin growth of S. pyogenes SKKanGAS strain. BacTiter-Glo, 6 h. inhibition, % at 7.5 µM. 1.3% of 300,000 active. AID 1662;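 active = mean replicate score, as percent of positive control median, at least 50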;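 note: strain carries kanamycin resistance gene driven by streptokinase promoter and grows in 40 µg/ml kanamycin; loss of luminescence reflects streptokinase promoter inhibition or plain growth inhibition; 0% = median of DMSO wells and 100% = positive control at its reference dose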
NLRP3 yeast inh: blocks the NALP3 inflammasome reconstituted in yeast; 0.39% of 330,000 active; AID 2825; inhibition, % at 10 µM; Yeast reconstituted NLRP3/ASC/caspase-1, beta-gal luminescence, 24 h;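 active = inhibition of 50% or more; inactive = inhibition below 50%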;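 note: plate controls were induced DMSO wells for no effect and uninduced yeast grown without galactose for full effect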
tim23-1 inh: tim23-1 yeast growth inhibition; S. cerevisiae tim23-1 growth, BacTiter-Glo luminescence, 24 h; inhibition, % at 20 µM; 1.3% of 330,000 active; AID 463212;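 active = growth inhibition of the mutant yeast at or above 50%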;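 note: temperature-sensitive mutant grown at 25 °C; plate controls were DMSO-treated mutant yeast for no effect and medium wells lacking yeast for full effect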
tim10-1 inh: growth inhibitors of tim10-1 mutant yeast; S. cerevisiae tim10-1 ts strain growth, BacTiter-Glo, 24 h; inhibition, % at 20 µM; 2.2% of 330,000 active; AID 463190;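 active = inhibition of at least 40%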;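 note: mutant grown at 25 °C; 0% = DMSO wells with yeast and 100% = wells holding no yeast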
TIM10 inh: growth inhibitors of TIM10 yeast strain; inhibition, % at 10 µM; S. cerevisiae TIM10 strain growth, BacTiter-Glo luminescence, 24 h; 1.4% of 330,000 active; AID 463195;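 active = inhibition of 40% or more at the single tested concentration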;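 note: wild-type TIM10 isogenic control strain grown at permissive 25 °C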
The depositor's hits bear a star; / = not tested or not shown. Sampled rows, rich in hits. Any-hit rate of the full collection: about 4.6%.

SMILES	PfHsp90 set2	SKKanGAS inh	NLRP3 yeast inh	tim23-1 inh	tim10-1 inh	TIM10 inh
Cc1cc(C)cc(NS(=O)(=O)c2ccc(NC(=S)NC(=O)c3cccs3)cc2)c1	-34	77*	9	27	18	36
O=C(Nc1ccnn1C1CCN(C(=O)c2ccc(F)cc2)CC1)C1CCOC1 (configuration not stated)	-14	52*	4	0	2	-6
CC1=C/C(=N\OS(=O)(=O)c2ccccc2)C(C(C)C)=CC1=O	104*	/	/	/	/	/
Cc1cc(C)c(OCC(=O)Nc2ccccc2N2CCCCC2)c(C)c1	-34	80*	26	8	10	-2
S=c1[nH]nc(-c2cc(-c3ccccc3)n[nH]2)n1/N=C/c1c(Cl)cccc1Cl	-27	61*	19	19	36	16
CCCc1sc(N/N=C/c2ccccn2)nc1-c1ccc(F)cc1	124*	96*	13	-2	-11	13
COc1cc(N(C)C)ccc1C=c1c2ccccc2n2c1cc(-c1ccccc1)[n+]2C	104*	/	/	/	/	/
Cc1cn(-c2cc(C(=O)Nc3ccc(C)c(NC(=O)C(=O)c4c[nH]c5ccccc45)c3)cc(C(F)(F)F)c2)cn1	-5	68*	19	-12	-8	-11
CC(=O)Oc1ccc2c(c1)CCC1C2CCC2(C)C(OC(C)=O)CCC12 (configuration not stated)	16	/	/	/	/	/
Cc1cccc(NC(=O)CN2CCN(C(=O)c3cccc(-n4cnnn4)c3)CC2)c1C	5	/	12	-5	-8	-6
CCCc1nn2c(=O)cc(CSCC(=O)Nc3cccc(OC)c3)nc2s1	3	-5	19	5	-11	4
COc1cccc(N=Cc2c(O)c3ccccc3oc2=O)c1	-1	1	14	0	0	6
COc1cccc(C2CC(=O)Nc3cc4c(cc32)CCC4)c1 (configuration not stated)	20	-1	24	40	3	19
CC(C)=CCc1c2c(c3occ(-c4ccc(O)cc4)c(=O)c3c1O)C=CC(C)(C)O2	-31	111*	4	24	26	14
C/C(=N\Nc1nc2ccccc2s1)c1ccc(Br)s1	115*	92*	-6	26	23	26
COc1ccc(/C=C2\CCC/C(=C\C=N\N(C)C)C2=O)cc1	24	6	-9	31	26	31
Cc1ccccc1OCC(=O)N(CC(C)C)c1c(N)n(CC(C)C)c(=O)[nH]c1=O	-7	-13	5	37	18	21
CCCOc1nc2ccccc2cc1/C=C/C(=O)O	9	9	16	29	16	21
CC1=NOC(=O)/C1=C\c1ccc(-c2ccc(Br)cc2)o1	105*	20	/	/	/	/
O=S(=O)(c1ccc(Cl)cc1)n1nnc2ccccc21	/	3	-5	4	13	4
CCCCN(CCCC)S(=O)(=O)c1ccc(C(=O)Nc2nnc(CSC)o2)cc1	-51	106*	10	18	38	7
O=C(Nc1ncc(Cc2ccc(SC(F)F)cc2)s1)c1ccccc1	0	82*	-11	7	14	30
Cc1cc(C)cc(NC(=O)N2CCNC(=O)C2CC(=O)Nc2cc(Cl)ccc2Cl)c1 (configuration not stated)	-35	-4	6	10	5	11
COc1ccc(S(=O)(=O)N2CCN(C(=O)c3ccc(NC(C)=O)cc3)CC2)cc1	-10	/	6	12	5	7
CC(=O)OCC1=C(C(=O)O)N2C(=O)C(NC(=O)C(C)Cn3cc(Cl)cn3)C2SC1 (configuration not stated)	-30	115*	13	8	4	15
SMILES	PfHsp90 set2	SKKanGAS inh	NLRP3 yeast inh	tim23-1 inh	tim10-1 inh	TIM10 inh
CCn1c(=O)c(C(=O)NNC(=O)c2ccccc2Cl)c(O)c2ccccc21	-48	58*	18	33	15	8
O=C(COC(=O)c1ccc(NS(=O)(=O)c2cccs2)cc1)NCc1ccco1	-5	-17	10	-20	-15	-7
COc1ccc(C)cc1Nc1nc(N)c2ccccc2n1	-3	-1	40	0	-10	15
COc1ccc2cc3c(N)nn(C(=O)C4CCC(C(C)(C)C)CC4)c3nc2c1 (configuration not stated)	-23	93*	10	18	-23	-4
CCCCn1c(N)c(N(CCOC)C(=O)CN(C)S(=O)(=O)c2ccc(C)cc2)c(=O)[nH]c1=O	-11	-4	14	-10	-9	-8
CCCCCCCCOC(=O)C1=C(C)Nc2nnnn2C1c1cccs1 (configuration not stated)	-15	107*	14	14	28	8
CCCOc1ncnc2c1[nH]c1ccc(C)cc12	/	2	39	20	-55	14
CC1CN(C(C)C)C(C)CC1OC(=O)c1ccccc1 (configuration not stated)	9	0	23	-11	-5	-2
CCOC(=O)N1CCN(C(=O)c2ccc3c(c2)NC(=O)/C(=C/c2ccccc2)S3)CC1	-53	93*	16	25	23	6
CCOc1ccc(OCC)c(S(=O)(=O)n2cnc(C)c2)c1	20	-1	13	15	10	-5
COc1ccc(C(=O)Nc2cc(C(=O)O)cc(C(=O)O)c2)cc1Cl	-36	-1	1	2	6	-2
CN(C(=O)C1CCCCC1)C1(C)CCS(=O)(=O)C1 (configuration not stated)	6	1	13	2	7	1
Cc1cccc(/C=C2/S/C(=N/N=C3\CC4CCC3(C)C4(C)C)NC2=O)c1 (configuration not stated)	12	125*	10	14	14	16
CN1CCN(S(=O)(=O)c2cccc(C(=O)N(C)CC(=O)Nc3ccc(F)c(F)c3F)c2)CC1	/	-9	12	15	19	8
C/C(=N\O)C(C)Oc1ccc(Cl)cc1 (configuration not stated)	-9	-3	22	-3	-27	-15
CC1C(=O)C(C)C(c2cccc(Br)c2)NC1c1cccc(Br)c1 (configuration not stated)	2	60*	21	5	4	-4
Cc1cccc(CSc2nnc3c(n2)[nH]c2ccccc23)c1	-12	2	4	8	16	16
COc1ccc(-c2c(C(F)(F)F)[nH]n3c(=O)cc(-c4ccccc4)nc23)cc1	-12	56*	14	-10	-6	0
COc1ccc(OCCn2c(NC(=O)c3ccco3)nc3ccccc32)cc1	-21	62*	13	0	3	16
C[C@@H]1[C@@H](Sc2ccccc2)CC(=O)O[C@@H]1c1ccc(-c2ccccc2)cc1	7	7	9	17	23	0
COc1ccc(N2CC(NC(=O)N3CCN(C(=O)c4ccco4)CC3)CC2=O)cc1OC (configuration not stated)	/	-11	17	-2	-12	-5

High-throughput results (PubChem BioAssay)
